This passage reports inhibition results from PubChem BioAssay AID623870 (Broad Institute, 2012).

In all, about 390,000 compounds went through this assay and about 2,600 (0.67%) were called active. What follows is part of a selection rich in actives, with near analogues and random picks from the rest. Values without a mark were called inactive.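 The calls were made as follows: active = mean inhibition of replicates at least 50% and at least half of replicates each reaching 50%; inconclusive = half or more replicates reach 50% but mean below 50%; inactive = the rest.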

The target in this assay is Transforming acidic coiled-coil-containing protein 3 (Homo sapiens) (UniProt Q9Y6A5). Put plainly: disruptors of ARNT/TACC3 protein interaction, primary screen, biochemical, AlphaScreen, single concentration (AID 623870).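 Also: 0% = complete ARNT plus TACC3 wells and 100% = ARNT alone without TACC3.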 The note with it: AlphaScreen His-ARNT PAS-B/GST-TACC3 binding, luminescence; at 9.99 µM; stronger effect = higher value; TACC3 fragment carries E629A point mutation. (Alpha assays give light when donor and acceptor beads are brought close together.)
Regarding `O=C(O)c1ccc2c3c(cccc13)C(=O)N(OS(=O)(=O)c1ccccc1)C2=O`, the inhibition (usually the change of the read-out against control, counted positive when it falls) is 67.5% (active). Consider `COc1ccc(NC(=O)N2C[C@H](O)COC[C@H]3O[C@@H](CC(=O)N4CCN(C)CC4)CC[C@@H]32)cc1`, for which the inhibition is 0.747%. The same measure for `C[C@H](CO)N1C[C@H](C)[C@@H](CN(C)C(=O)C2CCC2)Oc2cc(C3=CCCCC3)ccc2S1(=O)=O`: 7.82%.

For the molecule `COc1ccccc1NC1=NC(c2ccc(Cl)cc2)N=C(N)N1` (stereo not drawn), the inhibition was -1.44%. As to `C[C@@H]1CCCCO[C@H](CN(C)C(=O)CCC(F)(F)F)[C@H](C)CN([C@@H](C)CO)C(=O)c2cc(NC(=O)CCCCCC(=O)Nc3ccccc3N)ccc2O1`, the inhibition was 0.568%. As to `CC(C)NC(=O)Nc1cccc2c1O[C@H](CN(C)S(=O)(=O)c1ccccc1)[C@@H](C)CN([C@@H](C)CO)C2=O`, the inhibition is -11.5%. On to `COc1c(O)ccc2c1CN1CCc3cc4c(cc3C1C2)OCO4` (stereo not drawn), for which the inhibition is 59.9% (active).

Regarding `Cc1n[nH]c(=O)nc1N/N=C/c1cccs1`, the inhibition was 67.8% (active). Consider `C[C@@H]1CN([C@H](C)CO)C(=O)c2ccccc2-c2ccccc2CO[C@@H]1CN(C)S(=O)(=O)CC(F)(F)F`, for which the inhibition is -0.141%. `C[C@@H]1CN([C@@H](C)CO)C(=O)c2cc(NC(=O)C3CCCCC3)ccc2O[C@@H]1CN(C)S(=O)(=O)c1ccc(F)cc1`: the inhibition is -1.9%. Turning to `COCC(=O)Nc1ccc2c(c1)OC[C@@H](C)N(C(=O)c1cnccn1)C[C@H](C)[C@H](OC)CN(C)C2=O`, the inhibition was -8.24%. In the case of `Cc1ccc(S(=O)(=O)N2CCCC2CO)cc1` (stereo not drawn), the inhibition is -6.07%. The same measure for `COc1ccccc1Nc1nc(N)nc(CN(C)C2CCCCC2)n1`: 54% (active); for `C[C@H]1CN([C@@H](C)CO)C(=O)c2cc(NC(=O)CCN3CCOCC3)ccc2O[C@@H]1CN(C)C(=O)Nc1ccc(C(F)(F)F)cc1`: 26.6%; for `COc1ccc(-c2ccc(CNCCCN3CCOCC3)o2)cc1Cl`: 2.81%.

For the molecule `COc1ccccc1-c1cn(CC[C@@H]2CC[C@@H](NC(=O)c3ccccc3F)[C@H](CO)O2)nn1`, the inhibition was 1.05%. `CO[C@H]1O[C@H](CO)[C@@H](OC(=O)Nc2ccccc2-c2ccccc2)[C@H](OC(=O)Nc2ccccc2)[C@H]1OC(=O)Nc1ccccc1`: the inhibition is 0.749%. The same measure for `COc1ccccc1NC(=O)N[C@H]1CC[C@H](CCNC(=O)Cc2ccccn2)O[C@@H]1CO`: 6.44%; for `COc1ccc(CNC(=O)C[C@H]2C[C@@H]3c4cc(NC(=O)NC5CCCC5)ccc4O[C@@H]3[C@H](CO)O2)cc1`: -2.96%; for `Oc1c(CN2CCN(c3ccc(F)cc3)CC2)cc(Cl)c2cccnc12`: 73.2% (active). In the case of `O=C(COC(=O)c1ccc([N+](=O)[O-])o1)NC12CC3CC(CC(C3)C1)C2`, the inhibition was 31.3% (active).

`O=c1nc(N/N=C/c2ccco2)cn[nH]1`: the inhibition was 5.23%.

As for `C[C@@H]1CN([C@H](C)CO)C(=O)Cc2cc(NC(=O)CCCN(C)C)ccc2O[C@H]1CN(C)CC1CCCCC1`, the inhibition was 0.403%.

Take `COc1cc(C2c3cc4c(cc3C(O)C3COC(=O)C23)OCO4)cc(OC)c1OC` (stereo not drawn): the inhibition was -5.89%. Turning to `Cc1ccccc1S(=O)(=O)N1C[C@H](O)COC[C@H]2O[C@H](CC(=O)N3CCCCC3)CC[C@@H]21`, the inhibition is 1.95%. In the case of `C[C@@H]1CN([C@H](C)CO)C(=O)c2c(c3ccccc3n2C)-c2ccccc2CO[C@@H]1CN(C)C(=O)Nc1ccccc1`, the inhibition is 6.33%. `O=C(Nc1cc(F)ccc1F)N1CCCCN2[C@H](C1)[C@H](c1ccc(-c3cccnc3)cc1)[C@@H]2CO`: the inhibition was -4.21%. Consider `Cc1ccc(S(=O)(=O)Nc2ccc3c(c2)C(=O)N([C@H](C)CO)C[C@H](C)[C@H](CN(C)C(=O)Nc2ccc4c(c2)OCO4)OCCCC[C@@H](C)O3)cc1`, for which the inhibition was -0.754%. On to `OC[C@H]1[C@@H](c2ccc(C#CC3(O)CCCC3)cc2)[C@H]2CN(Cc3cncnc3)CCCCN21`, for which the inhibition was 0.497%. As for `Cc1cc(C)nc(N/N=C/c2c(CO)cnc(C)c2O)n1`, the figure is 63% (active). Consider `CCCN1C[C@@H](C)[C@H](OC)CN(C)C(=O)c2ccc(NC(=O)C3CCOCC3)cc2OC[C@@H]1C`, for which the inhibition was -0.135%. With `CN(C)Cc1cn(CC[C@H]2CC[C@@H](NS(=O)(=O)c3ccccc3)[C@H](CO)O2)nn1`, the inhibition is -3.27%. With `CCCNC(=O)Nc1ccc2c(c1)OC[C@@H](C)N(C(=O)c1ccccc1F)C[C@H](C)[C@@H](OC)CN(C)C2=O`, the inhibition is -9.6%. As for `CCOC(=O)C1CCN(C(=O)C2CCN(S(=O)(=O)c3c(C)noc3C)CC2)CC1`, the inhibition is 46.8% (active).

On to `CCCC(=O)Nc1ccc2c(c1)OC[C@H](C)N(CCC)C[C@@H](C)[C@@H](OC)CN(C)C2=O`, for which the inhibition was 1.16%. Consider `C[C@H]1CN([C@@H](C)CO)C(=O)c2cc(-c3ccccc3F)cnc2O[C@@H]1CN(C)C`, for which the inhibition is 6.21%. The same measure for `CO[C@@H]1CN(C)C(=O)c2ccc(NC(=O)Nc3ccccc3)cc2OC[C@H](C)N(C(=O)CC2CC2)C[C@@H]1C`: -5.39%; for `C/C(=N/NC(=O)CSc1ccccn1)c1ccc([N+](=O)[O-])cc1`: -1.61%.

On to `CCCN(C)C[C@@H]1Oc2cc(-c3ccc(C)cc3)ccc2S(=O)(=O)N([C@@H](C)CO)C[C@H]1C`, for which the inhibition was 3.53%.

For `CCS(=O)(=O)N1CCCCN2[C@@H](CO)[C@@H](c3ccc(-c4ccccc4)cc3)[C@@H]2C1`, the inhibition was -0.151%.

On to `Cc1cccc(-n2cnc(C(=O)Nc3cccnc3)c2)n1`, for which the inhibition is -3.7%. Consider `C[C@@H]1CN([C@H](C)CO)C(=O)c2cc(NC(=O)Nc3ccc4c(c3)OCO4)ccc2O[C@@H]1CN(C)C(=O)Nc1ccc(F)cc1`, for which the inhibition is 14%. For the molecule `Cc1cccc(S(=O)(=O)N[C@H]2CC[C@@H](CCNS(=O)(=O)c3ccccc3F)O[C@H]2CO)c1`, the inhibition was 1.77%.

Turning to `C[C@H](CO)N1C[C@H](C)[C@H](CN(C)C(=O)Cc2ccccn2)Oc2ncc(-c3cncnc3)cc2C1=O`, the inhibition is -0.547%. As for `O=C(C[C@@H]1CC[C@@H]2[C@H](COC[C@@H](O)CN2Cc2ccc(F)cc2)O1)NCc1ccncn1`, the inhibition was -1.34%. Take `CC[C@]1(O)CC2CN(CCc3c([nH]c4ccccc34)[C@@](C(=O)OC)(c3cc4c(cc3OC)N(C=O)[C@H]3[C@@](O)(C(=O)OC)[C@H](OC(C)=O)[C@]5(CC)C=CCN6CC[C@]43[C@@H]65)C2)C1` (stereo partly drawn): the inhibition is 52.9% (active). `O=C(C[C@@H]1C[C@@H]2c3cc(NC(=O)C4CCC4)ccc3O[C@@H]2[C@@H](CO)O1)NCc1ccccc1`: the inhibition was -8.97%.

`CCc1nnc(NS(=O)(=O)c2ccc(N=Cc3c(C)[nH]n(-c4ccc(C)cc4)c3=O)cc2)s1`: the inhibition was 45.6% (active).
